Laboratory results as given in PubChem BioAssay AID1159580 (chemical genetic matrix, 2015).
Values joined by “and” are separate entries in the source; they are usually repeats but may differ in a detail not shown here. Identical values can stand only once. Screen size: about 5,500 compounds; about 2,000 (36%) were called active. Not shown: some 18% with an inconclusive outcome. No stated cut-off is given here; in the data, active means normalized growth mostly below about 0.91 (no sharp cut-off); inconclusive means no clear call, values can overlap the other calls; inactive means mostly above about 0.92. Some of the results follow.

Experiment: chemical genetic growth profiling, strain panel (AID 1159580);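 further: tested at 20 µM; growth read once vehicle control cultures reached saturation at 30 °C; 1 = growth at the plate median or of vehicle wells; lower values mean less growth of the strain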
Conditions: growth OD

Measured: normalized growth

CN1CCN(C2=Nc3cc(Cl)ccc3Nc3ccccc32)CC1
inactive: S. cerevisiae deletion strains, locus YJR066W, strain TOR1, active compounds read low 0.997 | S. cerevisiae deletion strains, locus YJR075W, strain HOC1, active compounds read low 0.982 | S. cerevisiae deletion strains, locus YKL009W, strain mrt4, active compounds read low 1.01 | S. cerevisiae deletion strains, locus YKL068W, active compounds read low 1.01 | S. cerevisiae deletion strains, locus YKL085W, strain MDH1 (second series), active compounds read low 1.04 | S. cerevisiae deletion strains, locus YKL085W, strain MDH1, active compounds read low 1.04 | S. cerevisiae deletion strains, locus YKL160W, strain elf1, active compounds read low 0.972 | S. cerevisiae deletion strains, locus YKL190W, strain CNB1, active compounds read low 1.02 | S. cerevisiae deletion strains, locus YKR001C, strain vps1, active compounds read low 1.03 | S. cerevisiae deletion strains, locus YKR026C, strain gcn3, active compounds read low 0.988 | S. cerevisiae deletion strains, locus YKR091W, strain srl3, active compounds read low 0.98 | S. cerevisiae deletion strains, locus YLL001W, strain dnm1, active compounds read low 0.984 | S. cerevisiae deletion strains, locus YLL026W, active compounds read low 1 | S. cerevisiae deletion strains, locus YLL041C, strain sdh2, active compounds read low 0.992 | S. cerevisiae deletion strains, locus YLR027C, strain aat2, active compounds read low 0.988 | S. cerevisiae deletion strains, locus YLR039C, strain RIC1, active compounds read low 1.25 | S. cerevisiae deletion strains, locus YLR058C, strain SHM2, active compounds read low 1.01 | S. cerevisiae deletion strains, locus YLR102C, strain apc9, active compounds read low 1.02 | S. cerevisiae deletion strains, locus YLR113W, strain HOG1, active compounds read low 1.01 | S. cerevisiae deletion strains, locus YLR221C, strain rsa3, active compounds read low 1.01 | S. cerevisiae deletion strains, locus YLR258W, strain gsy2, active compounds read low 0.983 | S. cerevisiae deletion strains, locus YLR262C, strain YPT6 (second series), active compounds read low 1.05 | S. cerevisiae deletion strains, locus YLR262C, strain YPT6, active compounds read low 1.2 | S. cerevisiae deletion strains, locus YLR268W, strain sec22, active compounds read low 1.01 | S. cerevisiae deletion strains, locus YLR320W, strain mms22, active compounds read low 0.952 | S. cerevisiae deletion strains, locus YLR330W, strain CHS5, active compounds read low 1.02 | S. cerevisiae deletion strains, locus YLR342W, strain FKS1 (second series), active compounds read low 1.04 | S. cerevisiae deletion strains, locus YLR342W, strain FKS1, active compounds read low 0.953 | S. cerevisiae deletion strains, locus YLR357W, strain rsc2, active compounds read low 1.01 | S. cerevisiae deletion strains, locus YLR370C, strain arc18, active compounds read low 0.984 | S. cerevisiae deletion strains, locus YLR371W, strain rom2, active compounds read low 1.03 | S. cerevisiae deletion strains, locus YLR384C, strain iki3, active compounds read low 0.984 | S. cerevisiae deletion strains, locus YLR418C, strain cdc73, active compounds read low 0.955 | S. cerevisiae deletion strains, locus YML016C, strain PPZ1, active compounds read low 1.01 | S. cerevisiae deletion strains, locus YML032C, strain rad52, active compounds read low 0.935 | S. cerevisiae deletion strains, locus YML120C, strain ndi1, active compounds read low 0.98 | S. cerevisiae deletion strains, locus YML124C, strain tub3, active compounds read low 1.02 | S. cerevisiae deletion strains, locus YMR058W, strain fet3, active compounds read low 0.982 | S. cerevisiae deletion strains, locus YMR078C, strain ctf18, active compounds read low 1.02 | S. cerevisiae deletion strains, locus YMR125W, strain sto1, active compounds read low 0.943 | S. cerevisiae deletion strains, locus YMR129W, active compounds read low 0.99 | S. cerevisiae deletion strains, locus YMR205C, strain PFK2, active compounds read low 0.977 | S. cerevisiae deletion strains, locus YMR223W, strain ubp8, active compounds read low 1.02 | S. cerevisiae deletion strains, locus YMR231W, strain pep5, active compounds read low 0.986 | S. cerevisiae deletion strains, locus YMR263W, strain SAP30, active compounds read low 0.986 | S. cerevisiae deletion strains, locus YMR307W, strain GAS1, active compounds read low 1.1 | S. cerevisiae deletion strains, locus YNL067W, strain RPL9B, active compounds read low 0.974 | S. cerevisiae deletion strains, locus YNL071W, strain lat1, active compounds read low 0.937 | S. cerevisiae deletion strains, locus YNL128W, strain TEP1, active compounds read low 0.991 | S. cerevisiae deletion strains, locus YNL153C, strain GIM3, active compounds read low 0.993 and 1.01 | S. cerevisiae deletion strains, locus YNL175C, strain NOP13, active compounds read low 0.999 | S. cerevisiae deletion strains, locus YNL183C, strain NPR1, active compounds read low 0.99 | S. cerevisiae deletion strains, locus YNL209W, strain ssb2, active compounds read low 0.973 | S. cerevisiae deletion strains, locus YNL224C, strain SQS1, active compounds read low 1.01 | S. cerevisiae deletion strains, locus YNL233W, strain BNI4, active compounds read low 0.988 | S. cerevisiae deletion strains, locus YNL248C, strain rpa49, active compounds read low 0.957 | S. cerevisiae deletion strains, locus YNL250W, strain rad50, active compounds read low 0.966 | S. cerevisiae deletion strains, locus YNL271C, strain bni1, active compounds read low 1.01 | S. cerevisiae deletion strains, locus YNL298W, strain CLA4, active compounds read low 0.984 | S. cerevisiae deletion strains, locus YNL307C, strain MCK1, active compounds read low 0.995 | S. cerevisiae deletion strains, locus YNL322C, strain KRE1 (second series), active compounds read low 0.956 | S. cerevisiae deletion strains, locus YNL322C, strain KRE1, active compounds read low 1.01 | S. cerevisiae deletion strains, locus YNR049C, strain mso1, active compounds read low 0.99 | S. cerevisiae deletion strains, locus YNR052C, strain pop2, active compounds read low 1.01 | S. cerevisiae deletion strains, locus YOL006C, strain TOP1, active compounds read low 0.988 | S. cerevisiae deletion strains, locus YOL012C, strain htz1 2.02 | S. cerevisiae deletion strains, locus YOL147C, strain pex11, active compounds read low 1.02 | S. cerevisiae deletion strains, locus YOR001W, strain rrp6, active compounds read low 0.996 | S. cerevisiae deletion strains, locus YOR061W, strain CKA2, active compounds read low 1.01 | S. cerevisiae deletion strains, locus YOR069W, strain VPS5, active compounds read low 1.07 | S. cerevisiae deletion strains, locus YOR070C, strain gyp1, active compounds read low 0.989 | S. cerevisiae deletion strains, locus YOR080W, strain dia2, active compounds read low 0.974 | S. cerevisiae deletion strains, locus YOR083W, strain WHI5, active compounds read low 0.92 | S. cerevisiae deletion strains, locus YOR106W, strain vam3, active compounds read low 0.978 | S. cerevisiae deletion strains, locus YOR136W, strain idh2, active compounds read low 1.02 | S. cerevisiae deletion strains, locus YOR144C, strain elg1, active compounds read low 1.01 | S. cerevisiae deletion strains, locus YOR184W, strain ser1, active compounds read low 1.03 | S. cerevisiae deletion strains, locus YOR231W, strain MKK1, active compounds read low 1.01 | S. cerevisiae deletion strains, locus YOR265W, strain rbl2, active compounds read low 0.993 | S. cerevisiae deletion strains, locus YOR270C, strain vph1, active compounds read low 0.96 | S. cerevisiae deletion strains, locus YOR290C, strain snf2, active compounds read low 0.943 | S. cerevisiae deletion strains, locus YOR316C, strain cot1, active compounds read low 1.03 | S. cerevisiae deletion strains, locus YPL051W, strain arl3, active compounds read low 0.965 | S. cerevisiae deletion strains, locus YPL055C, strain LGE1, active compounds read low 0.93 | S. cerevisiae deletion strains, locus YPL078C, strain atp4, active compounds read low 0.959 | S. cerevisiae deletion strains, locus YPL106C, strain sse1, active compounds read low 0.999 | S. cerevisiae deletion strains, locus YPL240C, strain hsp82, active compounds read low 0.979 | S. cerevisiae deletion strains, locus YPL241C, strain CIN2, active compounds read low 1.05 and 1 | S. cerevisiae deletion strains, locus YPL256C, strain CLN2, active compounds read low 1.05 | S. cerevisiae deletion strains, locus YPR119W, strain clb2, active compounds read low 1.01 | S. cerevisiae deletion strains, locus YPR141C, strain kar3, active compounds read low 1.02 | S. cerevisiae deletion strains, locus YPR163C, strain tif3, active compounds read low 1.01 | S. cerevisiae deletion strains, locus YPR167C, strain met16, active compounds read low 1.02 | S. cerevisiae deletion strains, strain wtn01, active compounds read low 1 | S. cerevisiae strains, strain wild type, active compounds read low 1.02
